Data taken from PubChem BioAssay AID1851 (National Center for Advancing Translational Sciences (NCATS), 2009).
In all, about 16,000 compounds went through this assay and about 4,000 (25%) were called active. Inconclusive results (about 26%) are left out. Not all results are given here. Values without a mark were called inactive. Calls follow the shape of the dose curve; as a rule, active = well fitted curve in the direction sought with a large enough effect; inconclusive = small, poorly fitted or top-dose-only effect, or effect the other way; inactive = no such curve, though single readings can be large or run the other way.

Target: Cytochrome P450 2C9 (Homo sapiens) (UniProt P11712)
Sequence (P11712 whole entry, looked up): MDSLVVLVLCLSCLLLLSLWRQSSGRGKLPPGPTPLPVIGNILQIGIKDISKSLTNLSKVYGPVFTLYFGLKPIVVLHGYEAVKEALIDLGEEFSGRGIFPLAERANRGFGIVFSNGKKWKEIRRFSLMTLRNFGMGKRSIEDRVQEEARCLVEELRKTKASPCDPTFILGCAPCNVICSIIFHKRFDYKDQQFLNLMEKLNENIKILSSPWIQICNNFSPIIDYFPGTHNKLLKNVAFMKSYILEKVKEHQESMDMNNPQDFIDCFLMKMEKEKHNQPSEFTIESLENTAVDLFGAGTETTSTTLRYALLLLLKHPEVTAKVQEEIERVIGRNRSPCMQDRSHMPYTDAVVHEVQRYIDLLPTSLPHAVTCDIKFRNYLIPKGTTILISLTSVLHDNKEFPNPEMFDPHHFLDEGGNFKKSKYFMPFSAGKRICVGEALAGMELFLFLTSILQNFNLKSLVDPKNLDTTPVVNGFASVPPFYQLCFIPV
Assay: Cytochrome panel assay with activity outcomes
Conditions: recombinant CYP, pro-luciferin dealkylation, luminescence, p450-cyp2c9; series mostly up to 57.1 µM; activity, negative = inhibition: at the top concentration
% is scaled to controls: 0 for no effect and ±100 for the full control effect.

Compound | activity, negative = inhibition | AC50
Cc1ccc(S(=O)(=O)NC(=O)Nc2ncn[nH]2)cc1 | 4.99% [at 11.4 µM] | –
CC(=O)c1cc2c(cc1NC(=O)CCCC(=O)O)OCO2 | 0.864% | –
CC1=CC(=O)C=CC1(C)C(Cl)(Cl)Cl (stereo not drawn) | -19.5% | –
CCCCCCCNS(=O)(=O)c1cccc2c(Cl)cccc12 | -21.1% | –
O=C(CCC(=O)OCc1ccc(C(=O)Oc2ccccc2)cc1)Nc1cccc2ccccc12 | – | 15.8 µM (active)
Fc1cccc(C2NC(=S)NC3=C2N2CCC3CC2)c1 (stereo not drawn) | -27.1% | –
COc1ccc(C(=O)N2CCC3(CCN(Cc4ccccc4OC)CC3)CC2)cc1 | 11.6% | –
COc1ccccc1-c1nccc(NCc2cnc(C)cn2)n1 | 19.3% [at 2.29 µM] | –
CCCCCCCCCCCCCCCCCCc1ccc(C(=O)/C=C\C(=O)O)cc1 | -7.99% | –
CC(C)c1ccc(/C=N/NC(=O)CN(c2cccc(Cl)c2Cl)S(C)(=O)=O)cc1 | – | 8.91 µM (active)
O=C(Nc1ccccc1)N(Cc1ccccc1)CC(O)C(F)(F)F (stereo not drawn) | – | 12.6 µM (active)
O=c1[nH]ncn2cccc12 | -3.24% | –
CCNc1ncc2nc(-c3ccccc3)c(=O)n(Cc3cccc(OC)c3)c2n1 | -22.8% | –
COc1ccc(C(=O)N2CCC3(CC2)CCN(c2ccncc2)CC3)cc1 | 1.22% | –
COc1ccc(-c2cc(C(=O)Nc3cc(OC)c(OC)c(OC)c3)no2)cc1OC | -6.73% | –
CNC[C@H](O)[C@H](O)[C@H](O)[C@H](O)CO | -13.8% [at 25.6 µM] | –
COC(=O)[C@@]1(Cc2ccccc2)[C@H]2c3cc(C(=O)N(C)C)n(Cc4c(CO)[nH]cc(C)c4=O)c3C[C@H]2CN1C(=O)c1ccccc1 | – | 0.631 µM (active)
COc1ccc(Oc2c(C=O)c3ccccc3n2C)cc1 | -13% | –
Cc1ccccc1-c1cc(-c2ccccc2O)on1 | – | 8.91 µM (active)
CCCCNC(=O)C1CC(=O)N(CCC(C)C)C1 (stereo not drawn) | -21.3% | –
CCOC(=O)c1ccc(Nc2nc(=O)c3cccnc3s2)cc1 | – | 7.94 µM (active)
CN1CCN(C(=O)c2ccc(-n3cccc3)cc2)CC1 | 9.87% | –
O=C(/C=C/c1ccccc1)NC(NC(=S)Nc1ccc(Cl)cc1)C(Cl)(Cl)Cl (stereo not drawn) | – | 0.562 µM (active)
CCN1C(=O)[C@H]2[C@@H]3[C@H](O)C=CC(=O)[C@H]3CC[C@H]2C1=O | 17.9% [at 11.4 µM] | –
Cc1noc(C)c1C(=O)N1CCC[C@@]2(CCN(C(=O)NC(C)C)C2)C1 | -5.38% | –
CCCCc1n[nH]c2c1/C(=N/O)CC(c1ccccc1)C2 (stereo not drawn) | – | 2 µM (active)
COc1ccccc1-c1cc(-n2ccnc2)ncn1 | -8.14% [at 2.29 µM] | –

Compound | activity, negative = inhibition | AC50
CCCNC(=O)c1cc2c(C(F)(F)F)nn(C)c2s1 | -27.8% | –
Cc1ccc(C(=O)Nc2cc3c(oc2=O)CCCC3=O)cc1 | -13.2% | –
CC(C)NC(=O)N1CC2(CCN(C(=O)c3ccncc3)CC2)C1 | -25.4% | –
Cc1cnc(CNc2ncncc2-c2ccc(C(=O)N(C)C)cc2)cn1 | 26.6% [at 2.29 µM] | –
CCOc1ccc(CCNC(=O)C2CC(=O)N(C3CCCC3)C2)cc1OCC (stereo not drawn) | -18.7% | –
COc1ccc(O[C@H]2C=C[C@@H](c3ccccc3)O[C@@H]2CO/N=C(\C)CCN2CCc3nc(-c4ccccc4)c(-c4ccccc4)cc3C2)cc1 | -13.6% [at 11.4 µM] | –
CO[C@@H]1COC(=O)CCC[C@@H](C)[C@H](OC)COC(=O)[C@H](Cc2ccccc2)NC(=O)C/C=C\[C@H]1C | -2.4% [at 11.4 µM] | –
COc1cc(NC(=O)Cc2c(C(=O)O)[nH]c3ccccc23)cc(OC)c1OC | – | 12.6 µM (active)
COCCn1c(=O)cnc2cnc(Oc3ccc(OC)cc3)nc21 | 0.762% | –
C/C(CCC(=O)OC[C@@H]1O[C@H](C#Cc2ccccc2)C=C[C@@H]1Oc1ccc(C)cc1)=N/O[C@@H](C)CN1CCCCc2nc(C)c(C)cc21 | -2.52% [at 11.4 µM] | –
CCOc1cc(CNCCCN2CCOCC2)cc(Br)c1OCC(=O)Nc1cccc(C(F)(F)F)c1 | -9.88% | –
CC(C)c1ccc(OCc2ccc(C(=O)N3CCN(c4ccccn4)CC3)cc2)cc1 | – | 3.16 µM (active)
COc1ccccc1NC(=O)COC(=O)c1ccc(S(=O)(=O)NCc2ccco2)cc1 | – | 0.398 µM (active)
Clc1ccccc1-c1cc(NCc2ccccc2)ncn1 | 4.07% [at 2.29 µM] | –
Cc1ccc(CSc2nnc(C(F)(F)F)n2Cc2ccc(F)cc2)cc1 | – | 4.47 µM (active)
CSC1=N/C(=C\c2ccc(Br)o2)C(=O)S1 | – | 39.8 µM (active)
CS(=O)(=O)N1CCN(c2ccccc2NC(=O)c2ccc(Br)o2)CC1 | – | 20 µM (active)
C[C@@]12CCC(=O)C=C1CC[C@H]1[C@@H]2[C@@H](O)C[C@]2(C)[C@@H]1CC[C@@]2(O)C(=O)CO | -3.75% [at 11.4 µM] | –
N#CCCn1c(=O)c(-c2ccc(F)cc2)nc2cnc(OCc3ccccc3)nc21 | 7.08% | –
CCOc1ccc(CCNC(=O)C2CCN(S(=O)(=O)CC)CC2)cc1OCC | -11.3% | –
Cc1cc(C)n2nc(-c3sccc3-n3cccc3)cc2n1 | -48.1% | –
FC(F)(F)c1nnc(-c2ccccc2)nc1Sc1ccccc1 | – | 7.08 µM (active)
Cc1cc(-c2c(C)[nH]n(-c3ccccc3)c2=O)n(-c2ccccc2)n1 | – | 1.58 µM (active)
COc1cc(C2C(=O)N(C3CCCC3)CC(=O)N2Cc2ccco2)ccc1OC(C)C (stereo not drawn) | – | 10 µM (active)
COc1ncc2nc(CCc3ccccc3)c(=O)n(C3CC3)c2n1 | – | 15.8 µM (active)
Cc1oc2c(C)c(O)ccc2c(=O)c1-c1ccc2ccccc2n1 | -13.7% | –
